Source: PubChem
Compounds with a hit are over-represented: about 3.4% of the library has one in this group of screens.
MITF inh = inhibitors of human MITF. O75030. AlphaScreen MITF homodimerization, bead proximity signal. inhibition, % at 2.6 µM. 0.91% of 650,000 active; in the data active means inhibition above about 50%
TEAD-YAP block = TEAD-YAP interaction inhibition | HEK-TIYL cells, TEAD-Gal4/YAP UAS-luciferase luminescence | inhibition, % at 9.12 µM | 1.4% of 640,000 active; in the data active means inhibition above about 32%
FBW7 activator = activators of human E3 ligase FBW7. AID 1259310. 0.13% of 650,000 active. Q969H0. AlphaScreen FBW7–phospho-cyclin E peptide binding, activator screen. normalized activity (activation), % at 26.1 µM; in the data active means normalized activity above about 1.9%;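 further: purified mutant Fbw7 with reduced substrate affinity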
Target sequence (Q969H0 whole entry, looked up): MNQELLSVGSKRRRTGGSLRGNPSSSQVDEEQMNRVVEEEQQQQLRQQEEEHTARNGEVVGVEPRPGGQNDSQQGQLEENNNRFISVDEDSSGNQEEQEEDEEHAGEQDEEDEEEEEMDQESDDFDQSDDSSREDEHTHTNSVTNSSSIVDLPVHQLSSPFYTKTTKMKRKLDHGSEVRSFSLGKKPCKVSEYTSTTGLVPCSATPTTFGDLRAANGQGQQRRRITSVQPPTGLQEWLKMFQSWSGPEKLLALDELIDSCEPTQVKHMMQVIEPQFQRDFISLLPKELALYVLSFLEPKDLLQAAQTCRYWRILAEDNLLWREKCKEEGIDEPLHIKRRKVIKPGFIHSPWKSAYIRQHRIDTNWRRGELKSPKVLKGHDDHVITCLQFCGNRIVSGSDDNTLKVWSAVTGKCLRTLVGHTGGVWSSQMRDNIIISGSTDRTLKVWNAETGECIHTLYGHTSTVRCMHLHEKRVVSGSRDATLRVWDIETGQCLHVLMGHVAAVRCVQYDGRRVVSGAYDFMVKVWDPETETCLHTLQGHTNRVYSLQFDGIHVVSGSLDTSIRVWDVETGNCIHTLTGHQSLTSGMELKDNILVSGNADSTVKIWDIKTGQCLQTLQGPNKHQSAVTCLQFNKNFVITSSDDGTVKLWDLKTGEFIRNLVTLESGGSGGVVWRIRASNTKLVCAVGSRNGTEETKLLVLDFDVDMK
GPR151 activ = activators of human GPR151; Q8TDV0; PathHunter beta-arrestin GPR151 cells, luminescence; activation, % at 11.2 µM; 1% of 650,000 active; AID 1508602; in the data active means activation above about 4.9%
GPR151 confirm = confirmation of human GPR151 activators. shares compounds with GPR151 activ. GPR151 PathHunter beta-arrestin cells, luminescence, 90 min; % of EA-reagent control over plate median. activation, % at 11.2 µM. 6,700 tested, under 10 active;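 active means mean percent activation across replicates above the confirmation screen cutoff of 4.91%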
GPR119 counter = GPR119 activation, counter-screen for GPR151 activators; shares compounds with GPR151 activ; GPR119 PathHunter beta-arrestin cells, luminescence, 90 min; 0 = compound-well median, 100 = enzyme-acceptor control; activation, % at 11.2 µM; 0.3% of 6,700 active;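 active means mean percent activation in the counterscreen above 29.09%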;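 further: counterscreen on off-target GPR119 to flag nonselective hits from the GPR151 activator screen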
A number is an active result; 0 = inactive; - = no result shown.

SMILES | MITF inh | TEAD-YAP block | FBW7 activator | GPR151 activ | GPR151 confirm | GPR119 counter
O=C(COC(=O)CN1C(=O)c2cccc([N+](=O)[O-])c2C1=O)OCN1C(=O)c2ccccc2C1=O | 0 | 0 | 0 | 4.9 | 0 | 0
COc1ccccc1C1=NC(C(F)(F)F)(C(F)(F)F)N=C(N2CCCCC2)O1 | 0 | 0 | 0 | 0 | - | -
O=C(CCCc1ccccc1)Nc1cc([N+](=O)[O-])ccc1F | 0 | 0 | 0 | 0 | - | -
COc1ccc(S(=O)(=O)Nc2ccc(F)c(F)c2)cc1C | 0 | 0 | 0 | 13.8 | 0 | 0
Cc1ccc(C)c(NC(=O)CSc2cn(CCNC(=O)c3ccccc3F)c3ccccc23)c1 | 0 | 0 | 0 | 0 | - | -
COc1ccc(N(C(=O)c2ccc(-n3cnnn3)cc2)C2(C(=O)Nc3ccccc3C)CCCCC2)cc1 | 0 | 0 | 0 | 0 | - | -
CC(=O)NC12CC3CC(C1)CC(C(=O)NCC(c1ccco1)N(C)C)(C3)C2 (stereo unspecified) | 0 | 0 | 0 | 0 | - | -
Cc1ccnc(NC(=O)C2CC=CCC2C(=O)O)c1 (stereo unspecified) | 0 | 0 | 0 | 6.3 | 0 | 0
Clc1ccccc1N1CCN(Cc2ccco2)CC1 | 0 | 0 | 0 | 0 | - | -
O=[N+]([O-])c1cc(Cl)ccc1NCC1COc2ccccc2O1 (stereo unspecified) | 0 | 0 | 0 | 0 | - | -
COc1cccc2cc(C(=O)/C=C/c3cccc(F)c3)c(=O)oc12 | 0 | 0 | 0 | 5.4 | 0 | 0
Cc1cccc(NC2SC(=O)N(c3ccc(F)cc3)C2=O)c1 (stereo unspecified) | 0 | 0 | 0 | 5.6 | 0 | 0
O=C(O)c1ccc2c(=O)[nH]c(CSc3nnc(Nc4ccccc4)s3)nc2c1 | 0 | 0 | 0 | 8.4 | 0 | 0
O=[N+]([O-])c1ccccc1Nc1nc(-c2ccccn2)cs1 | 0 | 0 | 0 | 0 | - | -
COc1ccc(C2C(C#N)=C(N)N(c3ccc(Cl)cc3)C3=C2C(=O)CC(C)(C)C3)cc1OC (stereo unspecified) | 0 | 0 | 0 | 0 | - | -
Cc1cc(C(=O)NC(C)C(=O)O)cc(C)c1[N+](=O)[O-] (stereo unspecified) | 0 | 0 | 0 | 5.0 | 0 | 0
Cc1ccc(Nc2nc(N(C)C)nc3c2cnn3C)cc1C | 0 | 0 | 0 | 6.2 | 0 | 0
O=C(Nc1ccc(Cl)c2ncsc12)c1ccc(Cl)s1 | 0 | 0 | 0 | 0 | - | -
O=C(c1ccc2c(=O)n(-c3ccccc3)c(=S)[nH]c2c1)N1CCOCC1 | 0 | 0 | 0 | 0 | - | -
COc1ccc(S(=O)(=O)N(CC(=O)N2CCCC2)c2ccc(C)cc2)cc1 | 0 | 0 | 0 | 12 | 0 | 0
CC(C)(C)n1nc2c(c1NC(=O)c1c(F)cccc1F)CSC2 | 0 | 0 | 0 | 7.6 | 0 | 0
CC(c1ccccc1)N1CC(C(=O)N2CCN(c3ccc(F)cc3)CC2)CC1=O (stereo unspecified) | 0 | 0 | 0 | 5.2 | 0 | 0
Cc1ccc(-c2oc3ccccc3c(=O)c2OC(=O)CN2C(=O)c3ccccc3C2=O)cc1 | 0 | 0 | 0 | 11 | 0 | 0
CC(=O)c1cccc(-c2cnc3c(NC(CO)C(C)C)nccn23)c1 (stereo unspecified) | 0 | 0 | 0 | 0 | - | -
Cc1ccc2c(c1)OCC(c1nc3ccc(-c4ccncc4)cc3[nH]1)O2 (stereo unspecified) | 0 | 0 | 0 | 5.1 | 0 | 0
SMILES | MITF inh | TEAD-YAP block | FBW7 activator | GPR151 activ | GPR151 confirm | GPR119 counter
CCOC(=O)C1=C(C)Nc2nc(SCc3cccnc3)nn2C1c1ccc(OC)cc1 (stereo unspecified) | 0 | 0 | 0 | 8.0 | 0 | 0
N#CC1=C(N)C(C#N)(C#N)C(c2ccccc2F)C2CN(Cc3ccccc3)CC=C12 (stereo unspecified) | 0 | 0 | 0 | 0 | - | -
OCCCCNCc1c(F)cccc1Cl | 0 | 0 | 0 | 0 | - | -
CC(=O)NCCNC(=O)c1ccc(Br)s1 | 0 | 0 | 0 | 6.0 | 0 | 0
CCOC(=O)CNc1c(-c2ccc(OC)cc2)nc2ccc(C)cn12 | 0 | 0 | 0 | 0 | - | -
COc1ccccc1OC(C)C(=O)Nc1c(C)n(C)n(-c2ccccc2)c1=O (stereo unspecified) | 0 | 0 | 0 | 6.7 | 0 | 0
Cc1ccc(C)c(N2CCN(Cc3cccnc3)CC2)c1 | 0 | 0 | 0 | 0 | - | -
COc1cccc(CNC(=O)CN(C)c2nnc(N3CCCC3=O)s2)c1OC | 0 | 0 | 0 | 5.3 | 0 | 0
Cc1cc(C)n(-c2ccccc2Cl)c(=O)c1C(=O)O | 0 | 0 | 0 | 0 | - | -
CCc1nn(CC(=O)O)c(=O)c2cc3oc(C)cc3n12 | 0 | 0 | 0 | 0 | - | -
O=C(O)Cc1ccc(NC(=O)c2ccccc2-c2ccccc2C(=O)O)cc1 | 0 | 0 | 0 | 6.6 | 0 | 0
